This is an account of results in the supplement of paper PMC11417369.

In all, about 25,000 sequences were measured (“ln(normalized median fluorescence intensity)”: median about 6.7, highest 2% from about 10 on). The list comes from a sample in which the highest values are over-represented; it also holds similar and randomly drawn sequences.

The assay concerns PfHDP1 homeodomain (GST-tagged). Kind of assay: gcPBM binding intensity (ln(normalized median fluorescence intensity)); higher = stronger DNA binding. An outline of the steps:
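GST-tagged P. falciparum DNA-binding domains, expressed in E. coli (about 25 μg on average), were applied for 1 h to an Agilent 4 × 180k array of primer-extended double-stranded 36-bp intergenic genomic probes plus negative controls. The binding buffer was 1× PBS with 1% milk, 0.2 mg/ml BSA, 0.5% salmon testes DNA and 0.03% Triton X-100. Bound protein was detected with Alexa488 anti-GST antibody and scanned at 488 nm. Binding intensity is the highest Masliner-normalised natural-log median intensity across replicate spots of either probe orientation.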
In the case of ATAGAAGGCAACTTGGTGCACAAAAAAAAAAATAAT, the “gcPBM binding intensity (ln)” value was determined as 10.5. Regarding TTTCGTAATATGCGTGTGCACAATGAGTCCATATCT, the “gcPBM binding intensity (ln)” value stood at 10.9. As for “GATATCCTTATATTTGCACACACACCCAATAAAATG [CACACA_site1028]”, the figure is 9.87.

“AAATAAAATCATAATGTGCGCATATAAATTTGTAGG [GTGCAC_site9662]”: the “gcPBM binding intensity (ln)” value came to 8.1. In the case of “TATGATATCTATAATACACACATATACATAAGATCT [CACACA_site6652]”, the “gcPBM binding intensity (ln)” value is 6.6.

As for “CATACATATATTATTGCACACATATAAAATACCCCC [CACACA_site9292]”, the “gcPBM binding intensity (ln)” value worked out at 10.4.

On to “TATATATTTCGGTGTGCACACTTTTTATTTTTATCC [CACACA_site1726]”, for which the “gcPBM binding intensity (ln)” value worked out at 10.7. For “TTTTTTTTTTATTTTGCACACTTCTAATTTAGTTGT [CACACA_site3429]”, the “gcPBM binding intensity (ln)” value worked out at 10.7. As for “GAACAAATTAAATAGGTGCATTAACATGTTCTATTT [GTGCAC_site9729]”, the figure is 10.1; as for “GTTCATCACATATACACATGCATATTCTAATATGTA [TGCATGCA_site809]”, 7.25; as for “TCATACATTTTCCTTGCACACATTTATAATTAATGG [CACACA_site4511]”, 8.55. Consider “TTATTTTTTTTATATATATGTATAAATATATATATA [XGTACX_negctrl_site441]”, for which the “gcPBM binding intensity (ln)” value stood at 7.84. On to TTATATTATATATATGTGCACATTTTTAAACTTGGA, for which the “gcPBM binding intensity (ln)” value came to 10.7. Then “ATAGTATATCAAAATTTGTAAATCATTCTCAATAAA [CACACA_negctrl_site430]”, with 5.94; and “ATTTATATATCGCCCACACACATGTGATTATTTATA [CACACA_site6905]”, with 7; and “TTTAAAAATAAAAGTACACACATAAACATATTGCAC [CACACA_site6784]”, with 7.47.

Take “GTTTTATTTATTTCATGTACACAAAAAAGGTTTTAA [XGTACX_site6525]”: the “gcPBM binding intensity (ln)” value is 6.97. As for “ATGTATGCAAAAATGGTGCATATTAAATGTATAACA [GTGCAC_site9722]”, the figure is 10.5. As for “CTATTTAAAATTTGAACACACATTATTTATTTTAAA [CACACA_site3114]”, the figure is 6.41; as for “TTATGGAAAAATATAACACACAATGATTTTTTATAA [CACACA_site1831]”, 6.33.

For “TATTTTATCATTTGCACACGCACACCGACATAAAAA [CACACA_site4348]”, the “gcPBM binding intensity (ln)” value is 10.6.

In the case of “ATATATCTACAAATATGTACACACACACATATATAT [XGTACX_site1075]”, the “gcPBM binding intensity (ln)” value worked out at 6.9. As for “GGAAAAAATATATGCACACCCCCCAAAAAAAAAAAA [CACACA_site2222]”, the figure is 9.67; as for “AATATTATTATTATTACACACACAATTATATTTACC [CACACA_site8061]”, 6.61; as for “ATGCTTTTGTCATGTGCACACACGTATATATTATAT [CACACA_site4163]”, 11.

Consider “ATAAACAAAAAAAAAAAATATATCAATATATATATA [CACACA_negctrl_site299]”, for which the “gcPBM binding intensity (ln)” value came out at 8.7.

Take “ATATGTAGAAGTAATGCACACATATGTATATATATA [CACACA_site8796]”: the “gcPBM binding intensity (ln)” value was found to be 10.3. Then “TATATCTTAATATTTACACACATGCGCACCCATAAA [CACACA_site5349]”, with 7.52; and TAAATATATATATAAGTGCATTATATATATATATAA, with 9.53. As for “TTGATGTATACAATGTAGATTATTTAATATTTCAAT [GTGCAC_negctrl_site203]”, the figure is 6.12; as for “AAATATAAAGTGCACACACACAAAAAAAGAAAAAAA [CACACA_site6452]”, 8.92; as for “ATAAAAATATTGTCTAGTACATATTTATAATAAAAA [XGTACX_site7523]”, 6.54. As for “TATTCTAATTTTTAAACACACAAATATAAATAAGTA [CACACA_site3149]”, the figure is 6.35; as for “TTTATTAAAATATTCTCACACACCAAAATATGTATG [CACACA_site932]”, 6.42; as for “ATATAGATGCATAATACACACATCAGATAATTAACC [CACACA_site6871]”, 6.96. Regarding “TTTTTTTAACGGTGTGCACACAATATACAGAAAAAA [CACACA_site1415]”, the “gcPBM binding intensity (ln)” value was 11.1. Then “TTTATGCACGCGTGCACACACATATGAAAAAAGGTA [CACACA_site3315]”, with 11; and “GTAAAGGCTATATATGTGCACATTTTTTTTTTTTTT [GTGCAC_site9925]”, with 10.9. As for “TTTTTTTTTTTTTTGTGTACATATAATGCACATTAT [XGTACX_site6505]”, the figure is 10.1; as for “AATAAAAAAAAATGCACACATATATATATATATATA [CACACA_site2421]”, 9.87. As for “TTAAACTTGTTTTGGATGCACTATATAATTCATTTT [GTGCAC_site9549]”, the figure is 7.2.

For the sequence “CAACTAACATATATTCAACACACATATACCTTCAAC [CACACA_site8988]”, the “gcPBM binding intensity (ln)” value is 6.43. Take “TTAATTATATTATGCACACACAATTGGAAAAAAAAT [CACACA_site1958]”: the “gcPBM binding intensity (ln)” value was 10.2. Regarding “TGAACATATTAAAATTGTACATATGCACAATATGTA [XGTACX_site6801]”, the “gcPBM binding intensity (ln)” value stood at 9.28.

In the case of “TATTATATTATACATACACACCCATATAATATGTTT [CACACA_site8191]”, the “gcPBM binding intensity (ln)” value is 6.85.
